# PubChem BioAssay (NCI)
# Compounds without any hit were thinned out: in the full panel of roughly 83,000, 20% have a hit.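 Single-dose data. Exposure time 48 hours. Values below 10 considered active.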 Values without a mark were called inactive. Activity calls are given as the source filed them.
# Key:
# Assay in all cases: NCI-60 one-dose screen, 48 h (100 = growth as untreated, 0 = no growth, -100 = all killed)
# Conditions in all cases: 10 µM unless noted
# NCI-H23 lung = test system: NCI-H23 lung
# NCI-H226 lung = test system: NCI-H226 lung
# NCI-H322M lung = test system: NCI-H322M lung
# HOP-62 NSCLC = test system: HOP-62 NSCLC
# NCI-H460 lung = test system: NCI-H460 lung
# HOP-92 NSCLC = test system: HOP-92 NSCLC
# NCI-H522 lung = test system: NCI-H522 lung
# A549/ATCC NSCLC = test system: A549/ATCC NSCLC
# 786-0 renal = test system: 786-0 renal
# COLO 205 colon = test system: COLO 205 colon
# DU-145 prostate = test system: DU-145 prostate
# K-562 leukemia = test system: K-562 leukemia
# MALME-3M melanoma = test system: MALME-3M melanoma
# MDA-MB-231 breast = test system: MDA-MB-231 breast
# RXF 393 renal = test system: RXF 393 renal
# SF-268 CNS = test system: SF-268 CNS
# SF-295 CNS = test system: SF-295 CNS
# SF-539 CNS = test system: SF-539 CNS
# UACC-257 melanoma = test system: UACC-257 melanoma
# M14 melanoma = test system: M14 melanoma
Structure (SMILES),growth (NCI-H23 lung) [%],growth (NCI-H226 lung) [%],growth (NCI-H322M lung) [%],growth (HOP-62 NSCLC) [%],growth (NCI-H460 lung),growth (HOP-92 NSCLC),growth (NCI-H522 lung),growth (A549/ATCC NSCLC) [%],growth (786-0 renal) [%],growth (COLO 205 colon),growth (DU-145 prostate),growth (K-562 leukemia),growth (MALME-3M melanoma) [%],growth (MDA-MB-231 breast),growth (RXF 393 renal),growth (SF-268 CNS) [%],growth (SF-295 CNS),growth (SF-539 CNS),growth (UACC-257 melanoma) [%],growth (M14 melanoma)
COc1ccc(C2CC(c3ccc(Nc4nc(Nc5ccc(F)cc5)nc(Nc5ccc(Cl)cc5)n4)cc3)=NN2C(C)=O)cc1 (stereo not given),91.8,97.7,123,110,102%,82.8%,58.1%,90.2,98.9,96.1%,122%,114%,88.1,90.9%,86.6%,131,103%,101%,98.5,104%
COc1ccc(-c2[nH]c3ccc(OC)cc3c2/C=C(\C#N)S(=O)(=O)c2ccccc2)cc1,24.9,72.3,53.5,69.1,4.64% (active),29.2%,34.5%,23.5,27.8,-43.4% (active),17.3%,19.8%,61.3,14.9%,-7.82% (active),33.8,10.6%,-37.8% (active),81.7,25.3%
NS(=O)(=O)c1ccc(-n2nc(-c3ccc(Cl)cc3)c3ccccc3c2=O)cc1,101,96.1,148,92.6,96.3%,80.9%,87.4%,87.5,92.7,111%,111%,84.2%,182,87.9%,98.8%,98.1,97.3%,89.4%,116,103%
COc1cccc2nc3n(c12)C(c1c(F)cccc1F)SC3 (stereo not given),94.8,82.7,102,104,99%,46.4%,80.4%,98,101,106%,128%,84.6%,101,93.2%,105%,108,99.9%,95.7%,100,111%
Cc1cc(=O)oc2cc(OC(=O)N3CCN(C)CC3)ccc12,99.6,101,105,104,107%,103%,98.9%,103,108,116%,110%,90.3%,103,104%,121%,101,104%,96.3%,106,95.5%
CC(=O)c1ccc(Nc2nc(C(C)=O)c(C)s2)cc1,96,66.2,82,95.4,97.8%,102%,87.9%,95.5,95.8,109%,102%,88.7%,105,98%,101%,98,98.6%,103%,103,104%
Cc1cccc(OCC(O)CN2CCN(c3ccc(Cl)cc3)CC2)c1 (stereo not given),95.2,112,125,118,108%,80%,109%,98.5,96.5,96.7%,113%,96.9%,153,98.7%,118%,99.4,94.5%,104%,108,94.7%
C[C@]12CC[C@@H]3c4cc(OC(F)F)c(OS(N)(=O)=O)cc4CC[C@H]3[C@@H]1CC[C@@H]2O,24.5,54.9,42.4,38.7,12.1%,58.6%,19.8%,29.5,42.3,12.4%,9.26% (active),12.3%,26.4,43.3%,-5.44% (active),49.6,2.5% (active),-3.28% (active),67.4,5.82% (active)
COc1ccc2cc(C(C)C(=O)Nc3ccc(-c4n[nH]c(=S)n4C4CCCCC4)cc3)ccc2c1 (stereo not given),90.2,95.3,114,84.3,43.2%,43.4%,64.8%,41.2,78.4,75.5%,89.1%,63.9%,124,75.9%,91.1%,65.5,60.7%,83.8%,76.7,63.2%
Cc1ccc(-c2cnc3sc(C(=O)NCCc4ccccc4)c(C)n23)cc1,95.4,78.6,91.6,89.1,102%,91.1%,91.7%,109,97.7,116%,99.1%,93.9%,95.5,79.1%,99.1%,86.7,104%,96.6%,120,91.9%
Cc1[nH]c(C(=O)Nc2ccc(C(=O)NCCN)cc2OC(C)C)c(Cl)c1Cl,79.5,93.5,53.3,59.9,-55.2% (active),29.7%,-6.73% (active),47.3,44,-45.7% (active),33.8%,-19.3% (active),63.3,-27% (active),83.5%,68.1,89.7%,-22.3% (active),105,-31.1% (active)
O=C(N/N=C/[C@H](O)[C@H](O)[C@H](O)CO)c1ccc(NC(=O)c2cccnc2)cc1,101,105,105,97.5,104%,103%,92.7%,99.8,105,112%,111%,105%,108,94.5%,107%,98.6,101%,98.5%,99.8,102%
O=C1NC(=O)C(c2ccccc2)(c2ccccc2)N1Cc1cn(-c2c3ccccc3nc3ccccc23)nn1,85.5,99.5,92.9,87.5,74.1%,67.3%,15.9%,78.2,87.3,107%,91.2%,39.2%,104,73.1%,85.6%,89.3,99%,98.5%,89.1,96.2%
O=C(CCCCCCSc1nc(-c2ccccc2)cc(-c2ccccc2)n1)NO,27.6,56,45,29.5,24.4%,7.75% (active),-0.297% (active),27.4,65,25.7%,36.3%,11.3%,14.3,40.8%,6.08% (active),62.3,41.7%,53.1%,29,31.7%
CNCCCC12CCC(c3ccccc31)c1ccccc12,92.1,107,92,82.9,97.3%,48.5%,88.8%,90.1,65.7,7.78% (active),103%,80.6%,82.6,80.2%,61.7%,92.5,100%,99.2%,95.9,80.4%
